Results reported in ChEMBL document CHEMBL3988442, “University of Dundee, Small-Polar-MMV Screening Library” (2021).
Out of some 48,000 compounds screened, about 13,000 (27%) showed an effect of 50% or more. Some of the results follow.

Each compound was assayed on Wolbachia pipientis (assay: Anti-Wolbachia Cell-Based Screen). Conditions: 5 µM.
Format: functional
Design: scale not given: in the data most compounds retested in dose-response had high values

Row | SMILES | Percent Effect [%]
1 | CC(NC(=O)NCCCn1cncn1)c1ccccc1Cl (centres undefined) | -1.417
2 | Cc1cccc(-c2nc(C)nn2CC(=O)NC(C)C2CC2)c1 (centres undefined) | 96.27
3 | CC(C)(CN1CCCC1)CN1CCC(Cn2cc(C3CC3)nn2)CC1 | 12.62
4 | CNC(=O)[C@@H](c1ccccc1)N1CCC[C@H]1C(=O)NCc1cccnc1.Cl.Cl | -3.423
5 | CC(=O)Nc1ccc(CNC2COc3c2ccc(C)c3C)cc1 (centres undefined) | -7.711
6 | O=C1N[C@H]2OCCC[C@H]2[C@H](c2ccccc2C(=O)O)N1 | 55.53
7 | O=C(NCC1(O)CCC1)c1c(O)cc(F)cc1F | 120.5
8 | COCCN1C[C@H]2CC[C@@]3(N=C(C)N(CC4CC4)C3=O)[C@H]2C1.O=C(O)C(F)(F)F | -0.9614
9 | CNC(=O)NC(=O)CN1CCN(CC(F)(F)F)CC1(C)C | -1.445
10 | O=c1ccc(-n2ccnc2)nn1CCNS(=O)(=O)c1ccc(Br)cc1 | -0.5803
11 | COc1cc2c(cc1OC)S(=O)(=O)N(Cc1cccc(C)c1)C2=O | -2.103
12 | Cn1ccnc1-c1nc(NC2CCCC2)ncc1-c1cccc(F)c1 | 77.55
13 | CCN1CCCN(C(=O)c2cnc(OC(C)C)c(Cl)c2)CC1 | 20.31
14 | CC(C)(C)C(=O)NCCNCc1ccc(Cl)c2cccnc12 | -7.376
15 | c1ccc(OCCCNCCn2cccn2)cc1 | 7.776
16 | CC1CCCN(c2ccc(C(N)=O)cc2NC(=O)CC2=CCNCC2)C1 (centres undefined) | 16.61
17 | O=C(COCC(F)(F)C(F)F)N1CCC2(CCCN(CC3CC3)C2=O)C1 (centres undefined) | -8.945
18 | CCCN(C)C(=O)c1ccc2c(c1)[nH]c(=O)n2CCOCC | -27.89
19 | CCC1=N[C@@]2(CC[C@@H]3CN(C(=O)NC(C)C)C[C@@H]32)C(=O)N1C | -5.226
20 | CC(C(=O)NCc1cccc(N2CC=CC2)c1)n1cccn1 (centres undefined) | -4.465
21 | Cc1nn(C)cc1C(=O)N1CCCC(c2nccn2Cc2cscn2)C1 (centres undefined) | 27.14
22 | Cn1ncc2c1C(COCC1CC1)CN(S(C)(=O)=O)C2 (centres undefined) | 3.209
23 | COc1ccnc(N2CCN(C(=O)c3cnn(C)c3C3CC3)CC2)n1 | 4.417
24 | Cc1csc(CNC(=O)NCC(O)c2cccc(Cl)c2)n1 (centres undefined) | -23.66
25 | CN1CCN(CC2CC2)C(=O)C12CCN(C(=O)CC(F)(F)F)CC2.O=C(O)C(F)(F)F | 112.7
26 | COc1ccc(-c2nc3c([nH]2)CCNC3C(=O)O)c2ccc(C)nc12 (centres undefined) | 11.46

Row | SMILES | Percent Effect [%]
27 | NCC1CCN(c2cnn(CCCn3cccn3)c(=O)c2)CC1 | 3.68
28 | CCN1C[C@H]2CCN(C(=O)C3CCCO3)CC[C@H]2S1(=O)=O (some centres undefined) | -2.394
29 | COc1ncc(C2(O)CCN(Cc3cc(F)cc(F)c3)CC2)c(OC)n1 | 125.6
30 | Cc1nc(-c2cc(C(=O)N3CCCN(C)CC3)c3ccccn23)cn1C.O=C(O)C(F)(F)F | -23.06
31 | Cc1nn(C)c(C)c1C(=O)N1CCN(C(=O)CC2CCCCC2)CC1 | -14.94
32 | O=C(CNC(=O)c1c[nH]c2ccccc12)NCCCn1ccnc1 | 13.72
33 | Cc1cnc(C(=O)N2CCCCC2c2[nH]ncc2S(C)(=O)=O)cn1 (centres undefined) | -8.056
34 | COCCN1CCCC(c2ncc(C(=O)N3CCOCC3)c(C)n2)C1 (centres undefined) | 169
35 | COC(=O)c1sccc1S(=O)(=O)NCCC(O)c1ccoc1 (centres undefined) | 6.712
36 | CC(C)C1CCN(C(=O)NCC(=O)N(C)CC(F)(F)F)CC1 | 101.1
37 | COC1COC2(CCN(CC3CCOCC3)CC2)C1.O=C(O)C(F)(F)F (centres undefined) | 105.7
38 | COc1cnc(N2CCCN(c3ccc(F)cc3)CC2)nc1 | 8.48
39 | CCn1ncnc1CN(C/C=C/c1ccccc1)CCOC | 8.107
40 | COCCc1noc(CN2CCCC2Cn2cccn2)n1 (centres undefined) | 82.73
41 | CC(C)(C)c1noc(OCC(=O)NCC(F)(F)F)n1 | 4.463
42 | Cc1nnc(NCc2cccc(OCC3CCCO3)c2)c(C#N)c1C (centres undefined) | 98.93
43 | O=C([C@H]1C[C@H]2OCC[C@H]2N(CC2CC2)C1)N1CCCC1 | -0.02998
44 | CC(C)CS(=O)(=O)N1C[C@H]2C[C@H](C(=O)N3CCOCC3)[C@@H](C1)O2 | 113.5
45 | O=C(c1cccc(S(=O)(=O)NCCCc2ccco2)c1)N1CCOCC1 | 28.12
46 | CS(=O)(=O)NC[C@]12COC[C@H]1CN(C(=O)c1ccccc1)C2 | 7.31
47 | C[C@@H]1CN(S(=O)(=O)N2CCCCCC2)C[C@@]1(O)C1CCC1 | 19.36
48 | COCCCN1CCCN(C(C)C(=O)Nc2ccnn2C(C)C)CC1 (centres undefined) | -2.846
49 | CCOC(=O)[C@H]1[C@@H](O)C(=O)N(C)C12CCN(C(=O)CC(C)(C)C)CC2 | 89.62
50 | CC(C)CCC(=O)N1CC[C@@H]2[C@H](CC1)N(S(C)(=O)=O)CCS2(=O)=O | 94.59
51 | COc1ccccc1OCc1cc(C(=O)N2CCCCCC2CO)n[nH]1 (centres undefined) | -25.79
52 | Cc1cnn(C2CCCN(C(=O)c3ccnc(N(C)C)c3)C2)c1 (centres undefined) | 7.39

Row | SMILES | Percent Effect [%]
53 | Cc1nc(Cc2ccccc2)nc2sc(C(=O)O)c(C)c12 | 95.86
54 | COc1ncccc1CNC(=O)CN1CCCCCC1=O | -54.83
55 | CCN(CC)CCNC(=O)CCc1c(C)nn(-c2ccccc2Cl)c1C | 121.6
56 | CN1CCN(Cc2ccccc2Oc2ccc(C(N)=O)cn2)CC1 | -9.578
57 | O=C(CCc1cn[nH]c1)N1C[C@@H](CN2CCOCC2)C[C@H](CO)C1 | 10.13
58 | CSc1ccc(NCC(=O)NC(=O)NCC(F)(F)F)cc1F | 2.815
59 | CN(CCCc1cnn(C)c1)C(=O)Nc1cccc(C#N)c1 | -5.075
60 | COCCN1CCN(CC(=O)N(C)Cc2ccc(F)cc2)CC1C (centres undefined) | 0.8723
61 | CN(Cc1ccc(N(C)C)cc1)C(=O)NCc1nnc2n1CCC2 | 115.6
62 | Cc1noc(CNc2cccc(C(=O)N3CCCC(O)C3)c2)n1 (centres undefined) | 7.269
63 | CC(NC(=O)NCc1cc[nH]n1)c1ccc2c(c1)CCC(=O)N2 (centres undefined) | -0.03999
64 | CC(C)CCN1C[C@H]2C[C@H](C(=O)N3CCCC3)[C@@H](C1)O2.O=C(O)C(F)(F)F | 103.2
65 | Cn1c(C2CC2)nc2cc(NC(=O)C3CC=CC3)ccc21 | -5.037
66 | CCOCc1ncn2c1CN(S(=O)(=O)c1cccs1)CCC2 | -7.324
67 | NC(=O)CN1CCCC(C(=O)N2CCC(O)(Cc3ccccc3)CC2)C1 (centres undefined) | 12.2
68 | O=C(c1ccccn1)N1CCN(c2ccc(-n3cccc3)nn2)CC1 | 9.922
69 | COCC(=O)N1CCC(c2nccn2CC2CC2)CC1 | -30.12
70 | COC1COC2(CCN(CC3CC3)CC2)C1.O=C(O)C(F)(F)F (centres undefined) | 95.93
71 | Fc1ccc(OCc2nnc([C@H]3CCN(Cc4ccncc4)C3)o2)cc1 | 12.6
72 | CCCOC1CCCN(c2ccnc(C(=O)NCc3ccco3)c2)C1 (centres undefined) | 6.201
73 | CCn1ccnc1CN(C)Cc1nc(Cc2ccccc2F)no1 | -2.902
74 | CCN(CC)C(=O)c1nnc2ccc(N3CCOCC3)cc2n1 | -10.33
75 | COc1cccc(-c2cc(C(=O)Nc3nc[nH]n3)[nH]n2)c1 | 131.8
76 | CCOCn1cc(NC(=O)C2CCN(S(C)(=O)=O)CC2)cn1 | 105.1
77 | CNC(=O)CCc1cccc(OC2CCCC2)c1 | 6.693
78 | CCn1cnnc1CNC(=O)NCC(c1cccs1)N1CCCC1 (centres undefined) | -4.375

Row | SMILES | Percent Effect [%]
79 | CCc1ccc(CN2Cc3nccn3CC(Cn3cncn3)C2)o1.O=C(O)C(F)(F)F (centres undefined) | 101.6
80 | O=C1CC(c2ccc(C(=O)O)cc2)c2ncn(-c3ccccc3Cl)c2N1 (centres undefined) | 2.095
81 | CN(C)CC1CN(Cc2coc(-c3cccs3)n2)CCO1 (centres undefined) | -7.744
82 | CC(c1ccccc1)n1c(SCC(=O)O)nnc1-c1ccn[nH]1 (centres undefined) | -4.886
83 | O=C(NCCC1CN(C2CCCC2)CCO1)c1cc(=O)[nH]c(=O)[nH]1 (centres undefined) | 90.1
84 | CN(CCOc1cccc(Cl)c1)Cc1nnc(C(C)(C)C)o1 | -19.16
85 | Cc1nn(C)c(C)c1C(C(=O)O)N1CCc2ccccc2C1 (centres undefined) | 39.47
86 | COCCN1CCC(CN(CC2CCCO2)C(=O)CCC(F)(F)F)CC1 (centres undefined) | 140.7
87 | CCn1cnnc1CNC(=O)N(C)Cc1c(F)cccc1Cl | -9.877
88 | CC(=O)NCCNC(=O)NCc1ccc(Br)cc1Cl | -4.256
89 | CC1(C(N)=O)CN(CC2CCC2)CCO1 (centres undefined) | 100.1
90 | CSCCC(Nc1nc(C)cc(C)n1)C(=O)NC1CCCC1 (centres undefined) | 67.42
91 | O=C(NCc1cccnc1)[C@@H]1C[C@@H]2CCN(c3ncc(F)cn3)C[C@@H]2O1.O=C(O)C(F)(F)F.O=C(O)C(F)(F)F | 11.34
92 | Cc1cccc(C(C)CNS(=O)(=O)CCCC#N)c1 (centres undefined) | 5.748
93 | O=C1CC2(CCN(C(=O)c3csc(-c4ccccc4)n3)C2)C(=O)N1 (centres undefined) | 6.339
94 | O=C(COC1CCCC1)N1CC[C@H]2OCC[C@@]2(COCC2CC2)C1 | 5.898
95 | CC(C)Cc1cc(CC2(NCc3ccco3)COC2)no1 | -14.13
96 | COc1ncc(-c2nccn2C(C)CCn2cccn2)cn1 (centres undefined) | -0.87
97 | CN1CCN(C)C2(CCN(C(=O)CC(F)(F)F)CC2)C1=O | 104
98 | Cc1nc2n(n1)CC(NCC(=O)NCC1(c3ccccc3)CC1)CC2 (centres undefined) | -4.512
99 | COc1ccccc1CN1C[C@@H](F)[C@@H](OCc2nc3cnccc3[nH]2)C1 | -3.752
100 | CC(C)C(CNC(=O)Nc1cn[nH]c1)N1CCOCC1 (centres undefined) | 97.51
101 | Cc1cc(NCCn2cccn2)n2ncnc2n1 | -4.993
102 | CC1(C)Oc2ccc(NC(=O)c3ccc(=O)[nH]n3)cc2O1 | -5.037
103 | CN(C)CCCNC(=O)c1ccnc(OCc2ccccc2)c1 | -11.72
104 | Cc1ncc(CN(C)C2CCCN(CCc3ccccc3)C2)n1C (centres undefined) | -4.655
